From PubChem BioAssay AID720537 (National Center for Advancing Translational Sciences (NCATS), 2013)
In all, about 1,600 compounds went through this assay and about 55 (3%) were called active. Not shown: some 10% with an inconclusive outcome. A selection follows. Values without a mark were called inactive. Calls follow the shape of the dose curve; as a rule, active = well fitted inhibition curve with a large enough effect; inconclusive = small, poorly fitted or top-dose-only effect; inactive = no such curve, though single readings can be large or run the other way.

Assay: qHTS for Inhibitors of TGF-b: Hit Validation in HepG2 Cells using COP promoter; also: nearly all actives have a fitted effect of over 70% in size
Details: HepG2 COP-GFP TGF-b reporter, GFP fluorescence, 18 h, cells stimulated by added recombinant TGF-beta; series mostly up to 46.1 µM; activity, negative = inhibition: at the top concentration
Excerpt: TGF-b is a main component in the TGF-b signaling pathway which plays diverse roles in cellular and development pathways. TGF-b is the mediated by the transcription factors Smads. Although the Smad-dependent pathway is the primary canonical TGF-b signaling node, TGF-b1 can also activate alternative signaling pathways, including those involving MAPK (ERK, JNK and p38). This interaction may mediate or enhance Smad-dependent responses, or can exert Smad-independent effects. The complexity of this signaling cascade allows the TGF-b superfamily to perform unique, overlapping or redundant functions. We believe that targeting the TGF-beta pathway at the Smad-transcription factor level may eliminate the consequences of disrupting the entire pathway and offer specificity without affecting other signaling pathways. Smad3 is the primary transducer of TGF-b's signals and Smad3 regulates many functions attributed to TGF-b signaling. We hypothesize that Smad3 inhibitors will selectively eliminate Smad3-specific TGF-beta signals without undesired off-target effects. We aim to identify Smad3-small molecule antagonists using a quantitative high throughput screening (qHTS) approach. A high-throughput assay was developed to screen the NIH Molecular Libraries Small Molecule Repository (MLSMR). This is a cell based assay, where TGF-b is tagged with GFP. This assays tests the hits identified from the primary screen in HepG2 cells, but using a cop promoter rather than a caga promoter. True actives from the primary screen will also be active in this assay. NIH Chemical Genomics Center [NCGC] NIH Molecular Libraries Probe Centers Network [MLPCN] MLPCN Grant: MH087449 Assay Submitter (PI): Sushil Rane, National Institute of Diabetes and Kidney Diseases
Suspensions of trypsinized HEPG2 COP-GFP cells were dispensed into white, tissue culture-treated, solid 1536-well plates at 5uL/well (1000 cells/well final concentration) in DMEM medium supplemented with 1% FBS. Plates were incubated at 37 degrees C for 2 hours, after which 23 nL of compounds or DMSO were delivered to each well using a pin tool. One uL of recombinant TGF-beta in DMEM (1% FBS) was then dispensed (500 pg/mL final concentration), and plates were incubated at 37 degrees C for 18 hours. The plates were measured on an Acumen eX3 Explorer plate reader for GFP fluorescence (ex488/em500-530). GFP values were calculated by determining the mean GFP fluorescence of individual cells, and compiling these values for each well to determine a total well GFP signal. The %Activity was determined from the corrected fluorescence values. A titration of the known TGF-B inhibitor SB431542 was included to monitor plate performance, while unstimulated HEPG2 (-TGF-B) control wells were used to normalize %Activity of identified inhibitors; unstimulated wells corresponded to 100%Activity (full inhibition), while stimulated cell controls (+DMSO) were used to normalize 0%Activity (no inhibition). Concentration-response curves were fitted to the signals arising from the resulting fluorescence. The concentration-effect curves were then classified based on curve quality (r2), response magnitude and degree of measured activity, and compounds were subsequently categorized based on their curve class.
Potency is read from the fitted curve at half-maximal effect.

SMILES | Potency | activity, negative = inhibition [%]
COc1ccc(C)cc1S(=O)(=O)N1CCN(S(=O)(=O)c2cc(C(=O)O)ccc2C)CC1 | – | -3.02
COc1ccc(CNC(=O)C[C@H]2C[C@H](C(=O)N3CCOCC3)[C@@]3(CCC4CCCC4)c4[nH]c5ccc(Cl)cc5c4CCN3C2=O)cc1OC | – | 53.4
O=C(Nc1nnc(S(=O)(=O)N2CCCCCC2)s1)c1cccc(Br)c1 | – | 34.1
Fc1cc(F)c2nc(Nc3nc4c(F)cccc4s3)sc2c1 | – | -4.89
FC(F)(F)c1ccccc1Cc1c(-c2ccccc2)nc2c3ccccc3ccn12 | – | 10.2
O=[N+]([O-])c1ccccc1S(=O)(=O)Nc1cccc2cccnc12 | – | 35.7
COc1ccc(-c2csc(NC3OC(=O)c4ccccc43)n2)cc1 (stereo not given) | – | 69.1
COc1ccc(-c2onc(C)c2-c2ccc3c(c2)OCCO3)c(O)c1 | – | 42.4
O=C(/C(=C/c1cccc(Cl)c1)c1nc2ccccc2[nH]1)c1ccccc1 | – | 45.1
O=C(CCC(=O)N1CCN(S(=O)(=O)c2ccc(Cl)cc2)CC1)NCc1cccc(C(F)(F)F)c1 | – | 25.9
Brc1ccc2nc(-c3ccccc3)c(Cc3ccccc3)n2c1 | – | 17.5
CCOC(=O)C1=C(N)N(c2ccc(C)cc2)C2=C(C(=O)CCC2)C1c1cccs1 (stereo not given) | – | 22.7
CN(C)c1nc(N)nc(CSc2nnnn2-c2cccc3ccccc23)n1 | – | 47.2
CCCc1cc(-c2n[nH]c(=S)n2CC)c2ccccc2n1 | – | 3.17
CN(C(=O)c1cccc(NC(=O)Cc2cccc([N+](=O)[O-])c2)c1)C1CCCCC1 | – | 13.5
Clc1ccc2c(c1)C1=C(C(c3ccncc3)O2)C(c2ccc(Br)cc2)n2ncnc2N1 (stereo not given) | – | 13
Cc1oc2c(F)c(F)c(F)c(F)c2c1S(=O)(=O)Nc1cccc(C(F)(F)F)c1 | – | 54.8
CC(=NNC(=S)N1CCCCCC1)c1ccccn1 | – | 14.9
COc1ccc2nc(N3CCN(C(=O)c4ccc([N+](=O)[O-])o4)CC3)sc2c1 | – | -6.27
O=c1[nH]c(CCl)nc2cc(-c3ccc(Cl)cc3)sc12 | – | 20.5
Clc1ccc(Nc2nc(-c3cccs3)cs2)nc1 | – | 18.4
CN(c1ccccc1)S(=O)(=O)c1ccc(C(=O)N2CCN(c3ccccc3Cl)CC2)cc1 | – | 14.1
CN(C)c1nc(=Nc2cccc(Cl)c2)ss1 | – | 14.4
COc1cccc(CNc2nc(NCc3ccccc3OC)nc3ccsc23)c1 | – | 13.8

SMILES | Potency | activity, negative = inhibition [%]
c1ccc2cc3c(NCCN4CCOCC4)ccnc3cc2c1 | – | 28.4
COc1cc(CC(=O)Nc2nc(-c3ccc(F)c(F)c3)cs2)cc(OC)c1OC | – | 25
CN(C)C(=O)c1cccc(-c2cnc3sc(NCc4ccc5c(c4)OCO5)nn23)c1 | – | 14.9
O=C(Nc1ccc(C2CC2(Cl)Cl)cc1)c1cccc([N+](=O)[O-])c1 (stereo not given) | – | 18.1
CC1CCc2c(nc3ncnn3c2Nc2ccc(OC(F)(F)F)cc2)C1 (stereo not given) | – | 2.87
Clc1cccc(Cc2c(-c3cccc(Cl)c3)nc3ccc(Cl)cn23)c1 | – | 18.8
CCCOc1ccccc1C1CC(=O)Nc2cc3c(cc21)OCO3 (stereo not given) | – | 1.95
COc1cccc2sc(N(CCCN(C)C)C(=O)CCS(=O)(=O)c3ccccc3)nc12 | – | -68.6
Cc1ccc(S(=O)(=O)Nc2nc3ccccc3nc2N2CCc3ccccc3C2)cc1 | – | 0.702
Cc1ccc(CN2CC(N3CCC(Cc4ccccc4)CC3)CS2(=O)=O)cc1 (stereo not given) | – | 2.5
Cc1ccc(-c2nc3ccc(Br)cn3c2Cc2ccccc2C(F)(F)F)cc1 | – | 19.4
Cc1ccnc(NC(=O)C2CCN(S(=O)(=O)c3c(C)c(C)cc(C)c3C)CC2)c1 | – | 28.3
COc1cncc(-c2cnc3sc(NCCc4ccccn4)nn23)c1 | – | 21.5
COc1ccccc1CSc1ncc(-c2ccc([N+](=O)[O-])cc2)[nH]1 | – | 54.3
Cc1cccc(-c2nc(Nc3ccc(O)cc3)c3ccccc3n2)c1 | – | 75.3
Cc1ccc(S(=O)(=O)Nc2ccc3c(c2)C(=O)N([C@H](C)CO)C[C@@H](C)[C@@H](CN(C)C(=O)Nc2cccc4ccccc24)O3)cc1 | – | -0.193
COC(=O)N/N=C/c1cn(CCCOc2ccc(C)cc2)c2ccccc12 | – | 47.4
CCOc1ccc(CCN2C(=S)N([C@@H](CC(C)C)CN3CCC[C@@H]3CN3C(=S)NC[C@@H]3Cc3ccc(O)cc3)C[C@@H]2CC(C)C)cc1 | – | 25.5
CC(=O)c1cccc(-c2cnc3c(NC=O)cc(-c4ccc(N(C)C)cc4)cn23)c1 | – | 0.802
OCC1OC(n2cnc3c(N4CCCC4)ncnc32)C(O)C1O (stereo not given) | – | 29.2
COc1c(C(C)C)oc2cc3oc(=O)ccc3cc12 | – | 67.8
CCCOc1ccc(F)cc1-c1cc(C(=O)Nc2ccc(F)c(Cl)c2)[nH]n1 | – | 52.1
O=C(Nc1ccc(Cl)cc1)Nc1nnc(/C=C/c2ccccc2)s1 | – | -2.14
COc1cc(/C=C2\Oc3ccc(C#Cc4ccc(O)cc4)cc3C2=O)cc(OC)c1 | – | 0.311

SMILES | Potency | activity, negative = inhibition [%]
COc1ccc(CC(=O)Nc2ccccc2NC(=O)c2ccco2)cc1OC | – | 5.51
Cc1cccc(NS(=O)(=O)c2ccc(-c3cnc(C4CC4)o3)cc2)c1 | – | 55.2
CCOc1ccc(NS(=O)(=O)c2ccc(C(=O)NC3CCN(Cc4ccccc4)CC3)cc2)cc1 | – | 61.9
c1ccc(-c2cn3c(n2)CCc2ccc4cccnc4c2-3)cc1 | – | 17.3
Cc1nn(-c2ccccc2)c(C)c1/C=N/NC(=O)CSc1nc2ccccc2c(=O)n1-c1ccccc1 | – | -7.84
S=C(NCC1COc2ccccc2O1)Nc1ccc(Br)cc1 (stereo not given) | – | 30.5
CCN(CC)C(=O)C1=C(C)N(Cc2ccc(C(C)(C)C)cc2)C(=O)C(CC(=O)NCc2cccc3ccccc23)C1 (stereo not given) | – | 48.3
Cn1c(=O)n(C)c2cc(S(=O)(=O)N3CCCc4ccccc43)ccc21 | – | 19
COc1ccc(C(=O)c2c3ccc([N+](=O)[O-])cc3[n+]([O-])n2CCCN)cc1 | – | 91
O=C(NC1=CC(=O)c2ccccc2C1=O)c1ccccc1 | 16.4 µM (active) | –
O=C(Nc1ccc(Br)cn1)c1ccc([N+](=O)[O-])o1 | – | 27
Cc1cc(C)cc(N(CC(=O)N2CC=C(c3ccccc3)CC2)S(=O)(=O)c2c(C)noc2C)c1 | – | 1.43
COc1cc(NC(=O)c2ccccc2NS(=O)(=O)c2ccc(Cl)s2)cc(OC)c1 | – | 59.7
CC(=O)c1ccc(-c2cnc3c(NC=O)cc(-c4cccc(NS(C)(=O)=O)c4)cn23)cc1 | – | 35.4
Cc1nc(/N=C(\N)NC(=O)NC2CCCCC2)nc2ccccc12 | – | 87
CCC(C)N1C(=O)S/C(=C/c2ccc(Sc3nc4ccccc4[nH]3)o2)C1=O (stereo not given) | – | 34.9
Cc1ccc(C)c(S(=O)(=O)N2CCN(CC(=O)Nc3ccc([N+](=O)[O-])cc3)CC2)c1 | – | 15.9
Oc1c(CN2CCN(c3ccc(F)cc3)CC2)cc(Cl)c2cccnc12 | – | 14
CN(C)CCNC(=O)c1ccc(Cl)c2cc3ccccc3nc12 | – | -6.16
COc1cc(NC(=O)COC(=O)c2ccc([N+](=O)[O-])s2)cc(OC)c1OC | – | 5.21
OCCCNc1nccc(-c2cc(Nc3cccc(Cl)c3)ncn2)n1 | – | 22
COC(=O)COc1cccc2c(=O)n(CC(=O)NCc3ccccc3)ccc12 | – | 5.12
